Assay outcomes (PubChem)
The list is not random: actives were taken first. Their share in the collection is about 19%.
IL-1B inflam inh: blocks inflammasome-driven IL-1 beta release | activity change, % at 57.5 µM | THP-1 LPS/ATP IL-1B secretion, AlphaLISA, 16 h; hits give low values | AID 743279 | actives 4.7% (n = 360,000); in the data active = activity change below about -50%; inconclusive = mostly about -30% to -49%
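THP-1 cells pretreated 1 hr with compounds (up to 57.5 uM final), then stimulated with LPS (250 ng/mL final) plus ATP (1.25 mM final); secreted IL-1B measured by AlphaLISA after 16 hr, decreased signal indicating inhibition.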
DT40 TDP1 no CPT: qHTS for Inhibitors of human tyrosyl-DNA phosphodiesterase 1 (TDP1): qHTS in cells in absence of CPT | actives 15% (n = 420,000) | Potency, µM (highest dose often 46.2 µM), for the others: at the highest dose activity change, negative = growth inhibition, hits mostly inhibitors | DT40 Tdp1-/- hTDP1 cells, no CPT, ATP luminescence, 48 h | AID 686978, 2013; also: potency is read from the fitted curve at half-maximal effect; nearly all actives have a fitted effect of over 55% in size
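Chicken DT40 Tdp1-/- cells stably complemented with human TDP1 were seeded at 400 cells/well with DMSO in place of 20 nM camptothecin. After compound pinning, cells grew at least 48 hr at 37 °C; viability read by CellTiter-Glo luminescence.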
HT1080 IDH1KD tx: kills HT-1080 cells with IDH1 knockdown; HT-1080 IDH1 knockdown viability, ATP luminescence, 48 h; actives 2% (n = 360,000); Potency, µM (top dose mostly 46.1 µM), for inactives: at the highest dose activity, negative = toxicity, most hits filed as cytotoxic;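 also: potency is read from the fitted curve at half-maximal effect; 0% = DMSO wells and -100% = cell-free medium wells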
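% activity derives from luminescence (CellTiter-Glo), normalised to DMSO and no-cell wells. HT-1080-IDH1KD cells, 750/well, had 48 h compound exposure at 37 °C.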
HT1080-NT tox: kills 2HG-producing HT-1080-NT fibrosarcoma cells. HT-1080-NT fibrosarcoma viability, CellTiter-Glo ATP luminescence, 48 h. Potency, µM (top dose mostly 46.1 µM), inactives show at the top dose activity, negative = less viability, actives largely listed as cytotoxic. actives 1.6% (n = 360,000);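 also: NT is the 2HG producing partner of a matched IDH1 knockdown line; potency is read from the fitted curve at half-maximal effect; 0% = DMSO-treated cells and -100% = media-only wells without cells; nearly all actives have a fitted effect of over 55% in size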
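Viability of the 2HG-overproducing fibrosarcoma line after 48 hours of compound exposure at 37 degrees C was determined by luminescence with CellTiter-Glo, and concentration-effect curves were then fitted and categorized.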
DT40 TDP1 CPT: growth inhibition of DT40 Tdp1-/-;hTDP1 cells with camptothecin (screen for TDP1 inhibitors) | chicken DT40 Tdp1-/-;hTDP1 cells + 20 nM CPT, ATP luminescence, 48 h | Potency, µM (highest dose often 46.2 µM), for inactives: at the top dose activity change, negative = growth inhibition, hits mostly inhibitors | actives 12% (n = 420,000); also: potency is read from the fitted curve at half-maximal effect; nearly all actives have a fitted effect of over 55% in size
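Chicken DT40 Tdp1-/- cells stably complemented with human TDP1 were seeded at 400 cells/well in medium containing 20 nM camptothecin, exposed to pin-transferred compounds, and grown at 37 °C for at least 48 hr. Viability was read as ATP luminescence.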
Numbers without * were called inactive; ? = inconclusive; · = no result given; [ ] = dose if it differs, or a comment. Unless noted, calls follow the shape of the dose curve; as a rule, active = well fitted curve in the direction sought with a large enough effect; inconclusive = small, poorly fitted or top-dose-only effect, or another doubt; inactive = no such curve, though single readings can be large; an effect the other way counts as inactive or inconclusive. Unless noted, % is scaled to controls: 0 for no effect and ±100 for the full control effect.

SMILES	IL-1B inflam inh	DT40 TDP1 no CPT	HT1080 IDH1KD tx	HT1080-NT tox	DT40 TDP1 CPT
CCC1(C(=O)NC(=Nc2ccccc2)Nc2ccccc2)CCOC1=O (centres undefined)	4	-5%	0%	3%	3%
Cc1c(Cl)cccc1NC(=O)CCS(=O)(=O)c1cccc2nsnc12	·	?	·	·	15µM*
O=C(CN1CCN(c2ccc(O)cc2)CC1)N(C1CC1)C1CCS(=O)(=O)C1 (centres undefined)	0	-29%	3%	22%	-11%
CCS(=O)(=O)Nc1cccc(C2=NN(C(C)=O)C(c3cccs3)C2)c1 (centres undefined)	-9	-25%	-1%	-12%	6%
CC(C)(C)OC(=O)N(CCc1ccccc1)Cc1ccc(OCc2cccc(NC(=O)/C=C/c3ccccc3)c2)cc1	-7	-24%	4%	1%	-20%
COc1ccc2cc3cc(C(=O)N4CCN(c5cccc(C(F)(F)F)c5)CC4)sc3nc2c1	·	?	·	·	0%
CCOc1ccc(-c2cn3ccccc3n2)cc1[N+](=O)[O-]	9	?	16µM*	15µM*	?
CN(C)S(=O)(=O)c1cccc(COC(=O)CNC(=O)c2ccc(Br)o2)c1	-3	-3%	15%	1%	11%
Cc1ccc(C(=O)O[C@H](C(=O)O)[C@H](OC(=O)c2ccc(C)cc2)C(=O)O)cc1	53	-17%	4%	11%	21%
COc1ccc(-c2nc3c(-c4ccc(F)cc4)cnn3cc2C)cc1F	4	15µM*	-3%	1%	23µM*
Cc1cccc(-n2ncc3c(N(C)Cc4ccccc4)ncnc32)c1	-13	?	-20%	-6%	?
CCOC(=O)[C@H](CCc1ccccc1)N[C@@H](C)C(=O)N1[C@H](C(=O)O)C[C@@H]2CCC[C@@H]21	18	3%	8%	?	-7%
CN1OC[C@@H]2CN(C(=O)C(C)(C)C)[C@H](c3ccc(-c4cc5ccccc5o4)cc3)C[C@@H]21	0	21µM*	6%	3%	?
COCCCNC(=O)c1oc2c(c1C)-c1nn(Cc3ccc(Cl)cc3)cc1CC2	·	18µM*	·	·	23µM*
CC1=CC(C)C(=O)N(CCN2CCOCC2)C(C)=C1 (centres undefined)	2	-6%	8%	11%	4%
COc1ccc(NC(=O)c2ccc([N+](=O)[O-])cc2[N+](=O)[O-])c(OC)c1	29	-20%	5%	2%	-22%
CC(/C=C(\NC(=O)c1ccccc1)C(=O)N=Nc1c(O)[nH]c2ccc(C)cc12)=C\c1ccccc1	-8	8.2µM*	-1%[9.24 µM]	-7%	8.2µM*
COc1cccc(-c2nc(CS(=O)CC(=O)N3CCN(c4cccc(C(F)(F)F)c4)CC3)c(C)o2)c1 (centres undefined)	·	13µM*	·	·	13µM*
CCOc1ccc(C(=O)c2ccc(OCC)c(N)c2)cc1N	?	29µM*	-18%	-1%	?
O=C(NCCc1cn2cccnc2n1)C1CCC(=O)N(Cc2ccccc2F)C1 (centres undefined)	4	-4%	12%	6%	-11%
Cc1ccc(-n2c(C)nc3c(cnn3-c3ccc(C)c(C)c3)c2=O)cc1C	1	16µM*	-2%	13%	18µM*
CCCc1nc2ccc(NC(=O)c3cccs3)cc2c(=O)n1Cc1ccccc1Cl	-14	16µM*	17%	8%	?
COc1cc(/C=C2\SC(c3ccccc3)=NC2=O)cc(Cl)c1O	35	?	15%	3%	21µM*
COc1ccc(S(=O)(=O)N2CCCC2CNC(=O)C(=O)NCc2ccc(C)cc2)cc1 (centres undefined)	-7	16µM*	-13%	-22%	?
Cc1nn(C2CCS(=O)(=O)C2)c(C)c1CN(C)C(=O)c1ccccc1 (centres undefined)	1	1%	5%	6%	-15%
COc1ccc(C(=O)N2CCC3(CC2)CCN(c2ncccn2)CC3)cc1	·	-26%	·	·	3%
O=C(NCC(c1ccc2c(c1)OCO2)N1CCN(c2ccccc2)CC1)c1ccccc1 (centres undefined)	·	10µM*	·	·	13µM*
